An excerpt weighted towards active compounds, which were near 18% of everything screened.
TDP1 cell CPT = qHTS for Inhibitors of human tyrosyl-DNA phosphodiesterase 1 (TDP1): qHTS in cells in presence of CPT | 420,000 tested, 12% active | chicken DT40 Tdp1-/-;hTDP1 cells + 20 nM CPT, ATP luminescence, 48 h | Potency, µM (titrated, usually from 46.2 µM), for inactives: at the highest dose activity change, negative = growth inhibition, usual class: inhibitors; note: potency is the fitted concentration of half-maximal effect; % is set by controls: 0 for no effect and ±100 for the full control effect; nearly all actives have a fitted effect of over 55% in size
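Chicken DT40 Tdp1-/- cells complemented with human TDP1, 400 cells/well, exposed to compounds plus 20 nM camptothecin for at least 48 h at 37 C; viability read as ATP content by CellTiter-Glo luminescence.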
TDP1 inh = qHTS Assay for Inhibitors of Tyrosyl-DNA Phosphodiesterase (TDP1); Tyrosyl-DNA phosphodiesterase 1 (Homo sapiens), Q9NUW8; recombinant TDP1, AlphaScreen DNA substrate cleavage; Potency, µM (top dose mostly 130 µM), for the others: at the highest dose activity change, negative = inhibition, hits mostly inhibitors; 350,000 tested, 0.28% active; note: potency is the fitted concentration of half-maximal effect; % is set by controls: 0 for no effect and ±100 for the full control effect; nearly all actives have a fitted effect of over 40% in size
Target sequence (Q9NUW8 whole entry, looked up): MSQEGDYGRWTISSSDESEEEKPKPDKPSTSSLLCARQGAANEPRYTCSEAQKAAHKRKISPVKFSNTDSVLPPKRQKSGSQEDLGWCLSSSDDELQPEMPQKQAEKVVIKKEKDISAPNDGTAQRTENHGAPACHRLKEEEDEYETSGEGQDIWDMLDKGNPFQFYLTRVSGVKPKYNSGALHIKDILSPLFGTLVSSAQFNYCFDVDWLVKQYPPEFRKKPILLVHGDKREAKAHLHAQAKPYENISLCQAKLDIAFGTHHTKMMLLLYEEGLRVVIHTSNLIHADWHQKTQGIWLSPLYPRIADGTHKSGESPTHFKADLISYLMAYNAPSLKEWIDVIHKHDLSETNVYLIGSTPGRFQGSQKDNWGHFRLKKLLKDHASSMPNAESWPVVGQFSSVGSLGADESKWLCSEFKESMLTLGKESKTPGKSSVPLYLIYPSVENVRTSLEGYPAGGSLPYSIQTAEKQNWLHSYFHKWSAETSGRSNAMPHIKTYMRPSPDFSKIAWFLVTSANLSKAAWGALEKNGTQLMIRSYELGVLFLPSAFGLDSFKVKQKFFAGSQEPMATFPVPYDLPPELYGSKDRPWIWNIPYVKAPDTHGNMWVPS
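Enzyme-compound mixtures sat 15 min at room temperature, followed by a 5 min reaction with 15 nM final substrate and 10 min with AlphaScreen beads. Recombinant human Tdp1 was used at 1 nM final.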
TGFb inhibitor = qHTS for Inhibitors of TGF-b; AID 588855, 2011; HepG2 CAGA-GFP TGF-b/SMAD3 reporter, GFP fluorescence, 18 h; TGF-beta stimulated, 500 pg/mL final; 410,000 tested, 1.2% active; Potency, µM (series often up to 46.1 µM), for inactives: at the top dose activity, negative = inhibition, most hits filed as inhibitors; note: potency is the fitted concentration of half-maximal effect; % is set by controls: 0 for no effect and ±100 for the full control effect; nearly all actives have a fitted effect of over 65% in size
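Using HEPG2 CAGA-GFP reporter cells at 1000 cells/well, we pinned test compounds, stimulated with recombinant TGF-beta (500 pg/mL final) and measured total well GFP after 18 h.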
DT40 TDP1 no CPT = qHTS for Inhibitors of human tyrosyl-DNA phosphodiesterase 1 (TDP1): qHTS in cells in absence of CPT | Potency, µM (titrated, usually from 46.2 µM), inactives show top-dose activity change, negative = growth inhibition, actives largely listed as inhibitors | 420,000 tested, 15% active | DT40 Tdp1-/- hTDP1 cells, no CPT, ATP luminescence, 48 h; note: potency is the fitted concentration of half-maximal effect; % is set by controls: 0 for no effect and ±100 for the full control effect; nearly all actives have a fitted effect of over 55% in size
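Stably hTDP1-transfected Tdp1-null chicken DT40 cells were treated with library compounds minus camptothecin and grown for at least 48 hr at 37 °C, after which cellular ATP was quantified by luminescence.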
HepG2 viability = qHTS for Inhibitors of TGF-b: Cytotox Counterscreen; 410,000 tested, 0.76% active; HepG2 CAGA-GFP viability, ATP luminescence, 18 h; Potency, µM (series often up to 46.1 µM), for inactives: at the top dose activity change, negative = cytotoxicity, hits mostly cytotoxic; note: potency is the fitted concentration of half-maximal effect
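CellTiter-Glo luminescence gave cytotoxicity after 18 hours at 37 degrees C. The cells were HepG2 CAGA-GFP in 1% FBS DMEM, stimulated with 500 pg/mL TGF-beta after compound addition. %Activity was normalised to no-cell wells (complete cell-killing) and DMSO (no toxicity), and curves were fitted and classified.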
IL1B secr inh = qHTS for Inhibitors of Inflammasome Signaling: IL-1-beta AlphaLISA Primary Screen; THP-1 LPS/ATP IL-1B secretion, AlphaLISA, 16 h; active compounds read low; activity change, % at 57.5 µM; 360,000 tested, 4.7% active; in the data active = activity change below about -50%; inconclusive = mostly about -30% to -49%; note: % is set by controls: 0 for no effect and ±100 for the full control effect
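THP-1 cells pretreated 1 hr with compounds (up to 57.5 uM final), then stimulated with LPS (250 ng/mL final) plus ATP (1.25 mM final); secreted IL-1B measured by AlphaLISA after 16 hr, decreased signal indicating inhibition.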
Numbers without * were called inactive; u = inconclusive; x = no result shown; [ ] = another dose, or the depositor's remark. Unless noted, calls come from the whole dose curve; as a rule, active = well fitted curve in the direction sought with a large enough effect; inconclusive = small, poorly fitted or top-dose-only effect, or another doubt; inactive = no such curve, though single readings can be large; an effect the other way counts as inactive or inconclusive.

SMILES	TDP1 cell CPT	TDP1 inh	TGFb inhibitor	DT40 TDP1 no CPT	HepG2 viability	IL1B secr inh
CN(C)/N=C/c1cc([N+](=O)[O-])ccc1O	-23%	5%	-17%	u	-37%	23
CC1CCC(NC(=O)C(C)N2C(=O)C3CCCCC3C2=O)CC1 (configuration not stated)	5%	-2%[56.1 µM]	7%	3%	10%	8
CCOC(=O)C1CCN(S(=O)(=O)c2cc3c4c(c2)CC(=O)N4CCC3)CC1	-10%	5%	-10%	u	5%	x
COc1ccc2nc(NC(=S)N(C)C)sc2c1	4.6µM*	12%	u	4.6µM*	-14%	95
COc1cc2c(cc1[N+](=O)[O-])-c1ccc([N+](=O)[O-])cc1C2=NO	26µM*	x	-4%	15µM*	-7%	u
CC(C)C(C(=O)NCC1CCCO1)N(C(=O)CNS(=O)(=O)c1ccccc1)C1CCCCC1 (configuration not stated)	4%	0%[0.0935 µM]	7%	-1%	5%	-3
CC(C)Cc1nc2cc(NS(=O)(=O)N(C)C)cc(C(=O)N3CCc4ccccc4C3)c2n1C	7%[9.04 µM]	x	x	-16%	x	x
CC(=O)N1/C(=C/c2ccc(N(C)C)cc2)C(=O)c2ccccc21	0.52µM*	11%	15%	0.46µM*	-47%	-95*
COc1ccc(Cl)cc1Nc1nc2ccc(C)cc2n2cnnc12	23µM*	x	16%	15µM*	-28%	60
COc1ccc(N(CC(=O)Nc2ccc(C)cc2C)S(=O)(=O)c2c(C)n[nH]c2C)cc1	-11%	1%	-17%	18µM*	1%	-1
CCN(CC)c1ccc(/C=N/NC(=O)c2ccc3nc[nH]c3c2)c(O)c1	18µM*	13%	-2%	u	3%	135
Cc1cnc(CNc2nc(-c3ccoc3)nc3ccccc23)cn1	13%	x	x	u	x	x
O=C(CS(=O)(=O)c1nc(-c2ccc(Cl)cc2)cn1-c1ccccc1)Nc1ccc(F)cc1F	18µM*	3%	u	u	-9%	x
CCOc1ccccc1CNC(=O)CCCN1C(=O)COc2ccc(C)cc21	u	-8%	x	18µM*	-33%	x
c1cn2c(Nc3ccc4c(c3)OCCO4)c(-c3ccc(N4CCOCC4)cc3)nc2cn1	u	10%	-11%	-15%	-2%	-5
Cc1ccc(-n2ncc3c(=O)n(CC(=O)NCc4ccco4)cnc32)cc1	u	2%	8%	23µM*	3%	21
COc1ccc(-c2cn(Cc3ccc(C(N)=O)cc3)c(CCN)n2)cc1	2%	3%	1%	8%	-7%	17
CCOC(=O)C1(C)CCCN(C(=O)COc2ccccc2)C1 (configuration not stated)	1%	x	26%	-20%	0%	26
COc1ccc(/C(C)=N/Nc2ccc(F)cc2F)c(O)c1	22%	9%	-1%	-3%	6%	-2

Compound activity as filed in PubChem BioAssay.
